Reference: PubChem BioAssay AID1347428 (National Center for Advancing Translational Sciences (NCATS), 2020)
Among all 91,000 compounds or so, about 290 (0.32%) were called active. Roughly 7% stayed inconclusive and do not appear here. The full list was thinned out, with actives kept by preference. A number with no mark means an inactive call. Calls follow the shape of the dose curve; as a rule, active = well fitted inhibition curve with a large enough effect; inconclusive = small, poorly fitted or top-dose-only effect; inactive = no such curve, though single readings can be large or run the other way.

Target: Single-stranded DNA cytosine deaminase (Homo sapiens) (UniProt Q9GZX7)
Test: Primary qHTS assay for inhibitors of Activation Induced Cytidine Deaminase (AID): AID signal; also: nearly all actives have a fitted effect of over 25% in size
Details: AID deamination FRET fluorescence, UDG-coupled, 4 h; series mostly up to 115 µM; activity change, negative = inhibition: at the top concentration
Text: Assay Provider (PI) Patricia Gearhart Ph.D.
National Institute on Aging
National Institute of Health (NIH), Bethesda, MD
Assay Provider (PI) Rahul Kohli Ph.D.
Perelman School of Medicine
University of Pennsylvania, Philadelphia, PA
Activation-Induced Deaminase (AID) is a cytosine deaminase which converts cytosine into uracil within stretches of ssDNA. The presence of uracil in DNA initiates a cascade of mutagenic DNA repair to introduce point mutations and DNA double strand breaks. Specific targeting of AID to the immunoglobulin heavy chain loci (Igh) promotes mutagenesis in the antibody variable region for somatic hypermutation (SHM) or switch regions leading to class switch recombination (CSR). However, AID also plays a role in accumulating unnecessary mutations across the genome. Mis-targeting of AID results in the initiation of tumor development and leads to greater drug resistance among cancer cells when continually expressed. To identify an AID inhibitor, a small molecule library will be screened in collaboration with NCATS core facility at NIH. To confirm biological function, inhibitors will be examined in an in vitro murine B-cell activation assay and subsequent secondary validation screens. Top molecules will be further screened to identify inhibitory efficacy against a wild type primary splenocytes assay. Using these approaches, we hope to identify a small molecule with great efficacy and low toxicity for use as a molecular probe to further characterize AID's intricacies, or even as a therapeutic.
A FRET based analysis of cytosine deamination, was developed to identify potential inhibitors of AID catalytic activity. This screen has two signal output, Read 1 evaluates the AID inhibition response. The second readout (Read 2) evaluates UDG response and is uses as a counterscreen to exclude false positive inhibitors. Inhibition in AID and inactivity in the UDG signal is the desired outcome for this assay.
SEQUENCE No. (e.g., 1, 2, 3, etc.); […] (e.g., Cells, Incubation, Reagent, etc.); VALUE; DESCRIPTION
1a; Reagent; 3 uL; [4/3x] 1 uM AID/2.67 U/mL UDG
1b; Reagent; 3 uL; 2 U/mL UDG
1c; Reagent; 3 uL; 1 uM AID
2a; Compound; 46 nL; Follow-up plates (0.64 uM - 10 mM)
2b; Control; 46 nL; ATA ([…] - 10 mM)
3; Time; 10 min; incubation at room temperature
5; Time; 4 hr; incubation at room temperature
6; Reagent; 4 uL; [2x] 250 mM NaOH
7; Time; 15 sec; centrifuge at 1000 rpm
8; Time; 30 min; incubation at room temperature
9a; Detection; fluorescence (Read 1: AID); EnVision (PerkinElmer) plate reader, 540 excitation and 590 emission filters
9b; Detection; fluorescence (Read 2: UDG); EnVision (PerkinElmer) plate reader, 560 excitation and 665 emission filters
NOTES (numbers refer to sequence above)
1a; Reagents were dispensed in a medium-binding black solid-bottom Greiner plates (789176F) using a BioRptr liquid dispenser. Dispense 3 uL of [4/3x] 1 uM AID (provided by Kohli lab) and [4/3x] 2 U/mL UDG (NEB M0280L) into columns 1, 2, 5 to 48.
1b; Dispense 3 uL of [4/3x] 2 U/mL UDG into column 3.
1c; Dispense 3 uL of [4/3x] 1 uM AID into column 4.
2a; Compound (7-points [uM] (0.64; 3.2; 16; 80; 400; 2,000; 10,000; 20,000) double pin-transferred (Dip Factor = 2) using the Kalypsys (Wako USA) pintool equipped with a 1536 pinhead for a final concentration range of 7.32 nM - 114 uM.
2b; 10 mM Aurintricarboxylic Acid (Sigma A1895) (ATA, 8-point, n = 2, 1:2.5 dilution in column 2) double pin-transferred (Dip Factor = 2) using the Kalypsys (Wako USA) pintool equipped with a 1536 pinhead for a [final] range of 186 nM - 114 uM.
3; Room temperature incubation.
4; Dispense 1 uL of substrate mixture from the Kohli lab [4x] […] DJC20 and [4x] 250 nM DJC23 into columns 1 to 48 .
5; Room temperature incubation.
6; Dispense 4 uL of substrate mixture [2x] 250 mM NaOH into columns 1 to 48.
7; Centrifugation step to remove bubbles.
8; Room temperature incubation
9a; Fluorescence signal (column label AID) was read using the EnVision plate reader. […]
% is scaled to controls: 0 for no effect and ±100 for the full control effect; potency is read from the fitted curve at half-maximal effect.

Chain of Single-stranded DNA cytosine deaminase (Homo sapiens) (Q9GZX7 whole entry, looked up): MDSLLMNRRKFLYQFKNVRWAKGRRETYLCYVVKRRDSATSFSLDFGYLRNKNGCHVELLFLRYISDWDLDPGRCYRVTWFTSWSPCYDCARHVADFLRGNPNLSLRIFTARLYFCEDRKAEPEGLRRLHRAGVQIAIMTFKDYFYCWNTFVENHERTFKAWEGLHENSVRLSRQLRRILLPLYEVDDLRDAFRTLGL

SMILES	activity change, negative = inhibition	Potency
CC(C)c1ccc(Cn2c(COc3ccccc3)nc3ccccc32)cc1	-27.4%	
Cc1nc2nc(SCC(=O)N(Cc3ccccc3)C(C)C)nn2c(C)c1Cc1ccccc1Cl		22.4 µM (active)
Cc1cc(C)c(NC(=O)C(C)Oc2ccc(C#N)cc2)c(C)c1 (configuration not stated)	-8.62%	
COc1cc(C(=O)NC2CCOC2=O)cc(OC)c1OC (configuration not stated)	-0.451%	
CC(C)CNC(=O)NC1=C(C#N)C(C)(C)Cc2ccccc21	-1.37%	
COc1ccc(OC)c(-n2cnc3c2NC(=O)CC3c2ccsc2)c1 (configuration not stated)	24.8%	
CN(C)S(=O)(=O)c1ccc(NC(=O)COc2ccc3cc(Br)ccc3c2)cc1	0.34%	
Cc1noc(C)c1COc1cccc(C(=O)Nc2ccc(S(=O)(=O)NCc3ccco3)cc2)c1	-5.53%	
O=C(O)CCCC(=O)N1CCN(c2ccc(Cl)c(Cl)c2)CC1	-1.12%	
CSc1ccc(C)c(C(=O)NCC2CC2)c1	-3.38%	
CNc1snc(C)c1C(=O)N(C)CCOc1ccccc1C	4.47%	
CC1CCc2cc(F)ccc2N1C(=O)C1(C)CC1(Br)Br (configuration not stated)	-6.2%	
O=C(Nc1ccc(Br)cc1)C(c1ccccc1)C1CCCC1 (configuration not stated)	1.06%	
COc1cc(C2SCCS2)ccc1OC(=O)c1ccc2c(c1)NC(=O)CS2	-4.16%	
Cc1c(C)n(Cc2ccc(Cl)cc2)c2ccc(C(=O)N3CCN(c4ccccc4F)CC3)cc12	-18.3%	
CCOc1ccc(C(=O)Nc2cc(C(F)(F)F)ccc2Cl)cc1Cl	3.9%	

SMILES	activity change, negative = inhibition	Potency
O=C(/C=C/c1ccc(OCc2ccccc2)cc1)c1cccnc1	-9.09%	
O=C(c1cc2ccccc2o1)c1ccc(F)cc1F	-2.04%	
O=C(NCCc1ccc(C(F)(F)F)cc1)c1ccccn1	-1.76%	
COCCn1cnnc1SC(C)C(=O)c1ccc(F)cc1 (configuration not stated)	3.25%	
Cn1c(=O)n(Cc2ccccc2)c(=O)c2c1nc(NCc1ccccc1)n2Cc1ccccc1	-8.97%	
O=C(O)Cn1cccc(C(F)(F)F)c1=O	-5.47%	
CN(CCOc1ccc(Br)cc1)C(=O)CSc1nnnn1C	-1.3%	
Cc1ccccc1NC(=O)CSC1=C(C#N)C(c2ccccc2F)CC(=O)N1 (configuration not stated)	-9.28%	
COC(=O)c1ccc(C(=O)OC(C)C(=O)C23CC4CC(CC(C4)C2)C3)cc1 (configuration not stated)	-5.4%	
Cc1cc(Nc2ccccc2)n2nc(Cc3ccc(Cl)cc3)nc2n1	-19.8%	
O=C(NCc1ccc(F)cc1)NC1CC1	10.1%	
CCC/C=N/NC(=O)c1ccc(C)cc1C	-3.8%	
COc1ccc(C2Nc3ccccc3C(=O)N2c2ccc(C)cc2)cc1CN1CCOCC1 (configuration not stated)	0.31%	
COc1ccc(C(=O)/C(C#N)=C\c2ccccc2C(F)(F)F)cc1	-17.9%	
Cc1cc(Br)cc(C)c1O	2.69%	
CCCCn1c(N2CCN(CCc3ccccc3)CC2)nc2c1c(=O)[nH]c(=O)n2C	-4.37%	
